Results published in PubChem BioAssay (NCATS).
Records with an inconclusive call do not appear. Activity calls are given as the source filed them. Unless noted, calls come from the whole dose curve; as a rule, active = well fitted curve in the direction sought with a large enough effect; inconclusive = small, poorly fitted or top-dose-only effect, or another doubt; inactive = no such curve, though single readings can be large; an effect the other way counts as inactive or inconclusive.

Assays:
[1] = test system: JEG-3; assay: Primary qHTS to identify gynecologic anti-cancer compounds using libraries of approved drugs and bioactive compounds (AID 1345084); conditions: Gynecologic cancer cell panel viability, ATPlite luminescence, 48 h; series mostly up to 57.5 µM; note: nearly all actives have a fitted effect of over 55% in size; note: potency is the fitted concentration of half-maximal effect; for activity change, negative = cytotoxicity: % is set by controls: 0 for no effect and ±100 for the full control effect
How it was run: (§1)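 Cytotoxicity screen measuring ATP content by luciferase luminescence. Each compound is applied at five concentrations for 48 h at 37 C with 5% CO2.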

[2] = test system: OV90; assay: as above; conditions: Gynecologic cancer cell panel viability, ATPlite luminescence, 48 h; series mostly up to 57.5 µM
How it was run: as §1

[3] = test system: PA-1; assay: as above; conditions: Gynecologic cancer cell panel viability, ATPlite luminescence, 48 h; series mostly up to 57.5 µM
How it was run: as §1

[4] = test system: SKOV3; assay: as above; conditions: Gynecologic cancer cell panel viability, ATPlite luminescence, 48 h; series mostly up to 57.5 µM
How it was run: as §1

[5] = test system: Tov-21-G; assay: as above; conditions: Gynecologic cancer cell panel viability, ATPlite luminescence, 48 h; series mostly up to 57.5 µM
How it was run: as §1

[6] = test system: Tov112D; assay: as above; conditions: Gynecologic cancer cell panel viability, ATPlite luminescence, 48 h; series mostly up to 57.5 µM
How it was run: as §1

[7] = Drug repurposing screens with cells derived from glioblastoma tumor samples (AID 1345199); conditions: GBM patient neurospheres viability, ATP luminescence, 48 h; note: nearly all actives have a fitted effect of over 40% in size; note: potency is the fitted concentration of half-maximal effect; for activity, negative = cell killing: % is set by controls: 0 for no effect and ±100 for the full control effect
How it was run: (§2)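 Primary testing used CD133+ neurospheres from four GBM patients, seven concentrations, 48 h exposure and ATP-based viability; confirmation added three slower-growing patient lines.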

[8] = test system: astro; assay: as above; conditions: viability, ATP luminescence, 48 h; series mostly up to 45.9 µM
How it was run: as §2

[9] = biological target: Nuclear receptor subfamily 1 group I member 2 (Rattus norvegicus) (UniProt Q9R1A7); assay: qHTS assay for small molecule activators of the rat pregnane X receptor (rPXR) signaling pathway (AID 651751; call rule not given here; note: 0% is about no effect); conditions: rPXR reporter cells, luciferase (One-Glo), 24 h
[10] = qHTS assay to identify inhibitors of the type 1 interferon - major histocompatibility complex class I in skeletal muscle: Counter screen cell viability and HiBit confirmation (AID 1347412); conditions: iHSKM muscle cells + IFN-b, HiBiT or CellTiter-Glo, 24 h; HiBiT; note: potency is the fitted concentration of half-maximal effect; nearly all actives have a fitted effect of over 60% in size
How it was run: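 CRISPR HLA-B*08:01-HiBit immortalized human myoblasts (C25cl48) stimulated with 4 ng/ml IFN-beta and compounds (12-point 1:3, top 46 uM final) for 24 h at 37 C. Duplicate plates read by HiBit lytic luminescence or CellTiter Glo ATP.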

[11] = at 45.9 µM (top of the series), tumour line B
[12] = at 45.9 µM (top of the series), tumour line D
[13] = at 46 µM (top of the series), tumour line A
[14] = at 46.1 µM (top of the series), tumour line C
[15] = at 20 µM (top of the series), tumour line C

Chain of Nuclear receptor subfamily 1 group I member 2 (Rattus norvegicus) (Q9R1A7 whole entry, looked up): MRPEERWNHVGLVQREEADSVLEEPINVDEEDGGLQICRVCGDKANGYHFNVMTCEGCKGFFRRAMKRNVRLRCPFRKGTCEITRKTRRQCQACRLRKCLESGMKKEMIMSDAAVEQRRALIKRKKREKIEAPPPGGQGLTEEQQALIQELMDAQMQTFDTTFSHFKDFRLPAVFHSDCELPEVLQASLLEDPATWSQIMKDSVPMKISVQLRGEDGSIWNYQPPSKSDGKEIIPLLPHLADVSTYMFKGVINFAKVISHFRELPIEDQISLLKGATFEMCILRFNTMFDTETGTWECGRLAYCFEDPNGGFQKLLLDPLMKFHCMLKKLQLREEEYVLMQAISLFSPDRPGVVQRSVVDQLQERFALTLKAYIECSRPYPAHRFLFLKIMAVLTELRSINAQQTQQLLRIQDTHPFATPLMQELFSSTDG

NCCCNCCSP(=O)(O)O
inactive: activity change, negative = cytotoxicity [1] -0.217% [at 11.6 µM] | activity change, negative = cytotoxicity [2] -0.281% [at 11.6 µM] | activity change, negative = cytotoxicity [3] 1.25% [at 11.6 µM] | activity change, negative = cytotoxicity [4] 19.8% [at 11.6 µM] | activity change, negative = cytotoxicity [5] -2.2% [at 11.6 µM] | activity change, negative = cytotoxicity [6] 1.24% [at 11.6 µM] | activity, negative = cell killing [7, 11] -11.7% | activity, negative = cell killing [7, 12] -3.44% | activity, negative = cell killing [7, 13] -3.51% | activity, negative = cell killing [7, 14] 0.364% | Potency [8]

CN(C)[C@@H]1C(=O)C(C(N)=O)=C(O)[C@@]2(O)C(=O)C3=C(O)c4c(O)ccc(Cl)c4[C@@H](O)[C@H]3C[C@@H]12
inactive: Potency [1] | Potency [2] | Potency [3] | Potency [4] | Potency [5] | Potency [6] | activity, negative = cell killing [7, 11] -11.7% | activity, negative = cell killing [7, 12] -27% | activity, negative = cell killing [7, 14] -29.4% | Potency [8]

CSc1ccc(C(=O)c2[nH]c(=O)[nH]c2C)cc1
inactive: Potency [1] | Potency [2] | Potency [3] | Potency [4] | Potency [5] | Potency [6] | activity, negative = cell killing [7, 11] -10.8% | activity, negative = cell killing [7, 12] -20.6% | activity, negative = cell killing [7, 14] -21.1% | Potency [8]

CCCN1C[C@H](CSC)C[C@@H]2c3cccc4[nH]cc(c34)C[C@H]21
active: Potency ([7]; tumour line A) 7.94 µM
inactive: Potency [1] | Potency [2] | Potency [3] | Potency [4] | Potency [5] | Potency [6] | activity, negative = cell killing [7, 11] -27.2% | activity, negative = cell killing [7, 14] 15.8% | Potency [8]

CN(C)CCOC(=O)COc1ccc(Cl)cc1
inactive: Potency [1] | Potency [2] | Potency [3] | Potency [5] | Potency [6] | activity, negative = cell killing [7, 15] -19.3% | activity, negative = cell killing ([7]; at 21.2 µM (top of the series), tumour line B) -11.3% | activity, negative = cell killing ([7]; at 21.2 µM (top of the series), tumour line D) -14.6% | Potency [8]

CCN1CCc2nc(N)oc2CC1
inactive: Potency [1] | Potency [2] | Potency [3] | Potency [5] | Potency [6] | activity, negative = cell killing [7, 11] -14.6% | activity, negative = cell killing [7, 12] -6.92% | activity, negative = cell killing [7, 14] -18.3% | Potency [8]

COC(=O)C1=C(C)NC(C)=C(C(=O)OC(C)(C)CN(C)CCC(c2ccccc2)c2ccccc2)C1c1cccc([N+](=O)[O-])c1 (configuration not stated)
inactive: Potency [1] | Potency [2] | Potency [3] | Potency [5] | Potency [6]
active: Potency ([7]; tumour line A) 2 µM | Potency ([7]; tumour line C) 5.8 µM | Potency ([7]; tumour line D) 5.01 µM

Cc1nc2ccccn2c(=O)c1CCN1CCC(C(=O)c2ccc(F)cc2)CC1
inactive: Potency [1] | Potency [2] | Potency [3] | Potency [5] | Potency [6] | activity, negative = cell killing [7, 11] -22.2% | Potency [8]
active: Potency ([7]; tumour line A) 6.31 µM

CCCCCCCC/C=C\CCCCCCCC(=O)NCc1ccc(O)c(OC)c1
inactive: Potency [1] | Potency [2] | Potency [4] | Potency [6] | Potency [8]

COc1ccc(CN(CCN(C)C)c2ccccn2)cc1
inactive: Potency [1] | Potency [2] | Potency [3] | Potency [4] | Potency [5] | Potency [6] | activity, negative = cell killing [7, 11] -3.6% | activity, negative = cell killing [7, 14] -2.37% | Potency [8] | max response [9] 7.02%
active: Potency ([7]; tumour line A) 35.5 µM

C[C@]12CCC(=O)C=C1CC[C@@H]1[C@@H]2CC[C@@]2(C)[C@H]1CC[C@]2(O)C(=O)CO
inactive: Potency [1] | Potency [2] | Potency [3] | Potency [4] | Potency [5] | Potency [6] | activity, negative = cell killing [7, 11] -14.7% | activity, negative = cell killing [7, 12] 0.984% | activity, negative = cell killing [7, 14] -72.8% | Potency [8]

CCN1CCC[C@H]1CNC(=O)c1c(O)c(Cl)cc(Cl)c1OC
inactive: Potency [1] | Potency [2] | Potency [3] | Potency [5] | Potency [6] | activity, negative = cell killing [7, 11] -11.9% | activity, negative = cell killing [7, 12] 3.21% | activity, negative = cell killing [7, 14] 9.16% | Potency [8]

C[C@]12CCC(=O)C=C1CC[C@@H]1[C@@H]2C(=O)C[C@@]2(C)[C@H]1CC[C@]2(O)C(=O)CO
inactive: Potency [1] | Potency [2] | Potency [4] | Potency [5] | Potency [6] | activity, negative = cell killing [7, 11] -3.67% | activity, negative = cell killing [7, 12] -5.79% | activity, negative = cell killing [7, 13] -18.4% | activity, negative = cell killing [7, 14] 4.73% | Potency [8]

CN/C(=C\[N+](=O)[O-])NCCSCc1ccc(CN(C)C)o1
active: Potency [2] 14.1 µM
inactive: Potency [1] | Potency [3] | Potency [6] | activity, negative = cell killing [7, 14] -1.34% | Potency [8]

CCCCNc1c(C(=O)OCC)c(C)nc2c1cnn2CC
inactive: Potency [1] | Potency [2] | Potency [3] | Potency [5] | Potency [6] | activity, negative = cell killing [7, 11] -23.3% | Potency [8]
active: Potency ([7]; tumour line A) 12.6 µM

COC(=O)[C@H]1[C@H]2C[C@@H]3c4[nH]c5cc(OC)ccc5c4CCN3C[C@H]2C[C@@H](OC(=O)c2cc(OC)c(OC)c(OC)c2)[C@@H]1OC
inactive: Potency [1] | Potency [2] | Potency [3] | Potency [4] | Potency [5] | Potency [6] | activity, negative = cell killing [7, 11] -27.8% | Potency [8]
active: Potency ([7]; tumour line A) 5.01 µM

O=C(O)CP(=O)(O)O
inactive: Potency [1] | Potency [2] | Potency [4] | Potency [5] | Potency [6] | activity, negative = cell killing [7, 11] -17.9% | activity, negative = cell killing [7, 12] 13.7% | activity, negative = cell killing [7, 13] -25.2% | activity, negative = cell killing [7, 14] -15.6% | Potency [8]

COc1ccc2c(c1OC)C(=O)O[C@@H]2[C@H]1c2c(cc3c(c2OC)OCO3)CCN1C
inactive: Potency [1] | Potency [2] | Potency [3] | Potency [5] | Potency [6] | activity, negative = cell killing [7, 11] -11.4% | activity, negative = cell killing [7, 12] -14.1% | activity, negative = cell killing [7, 14] 1.26% | Potency [8]

CN1CCN(CC(=O)N2c3ccccc3C(=O)Nc3cccnc32)CC1
inactive: activity change, negative = cytotoxicity [1] -2.67% [at 6.55 µM] | activity change, negative = cytotoxicity [2] 8.92% [at 6.55 µM] | activity change, negative = cytotoxicity [3] 18.1% [at 6.55 µM] | activity change, negative = cytotoxicity [4] 8.94% [at 6.55 µM] | activity change, negative = cytotoxicity [5] 7.44% [at 6.55 µM] | activity change, negative = cytotoxicity [6] -0.53% [at 6.55 µM] | activity, negative = cell killing [7, 11] -1.68% | activity, negative = cell killing [7, 12] -4.29% | activity, negative = cell killing [7, 14] 9.11% | Potency [8]

CN(C)C/C=C(/c1ccc(Br)cc1)c1cccnc1
inactive: Potency [1] | Potency [2] | Potency [3] | Potency [4] | Potency [5] | Potency [6] | activity, negative = cell killing [7, 11] -23% | Potency [8]
active: Potency ([7]; tumour line A) 31.6 µM

CCCCNc1ccc(C(=O)OCCN(C)C)cc1
inactive: Potency [1] | Potency [2] | Potency [3] | Potency [4] | Potency [5] | Potency [6] | activity, negative = cell killing [7, 15] -9.33% | Potency [8]
active: Potency ([7]; tumour line A) 14.1 µM

Nc1ncn([C@@H]2O[C@H](CO)[C@@H](O)[C@H]2O)c(=O)n1
active: Potency [1] 10 µM | Potency [3] 10 µM | Potency [5] 12.6 µM | Potency [10] 14 µM
inactive: Potency [2]

CCOC(=O)C1=C(C)NC(C)=C(C(=O)OC)C1c1cccc(Cl)c1Cl (configuration not stated)
active: Potency ([7]; tumour line A) 12.6 µM
inactive: Potency [1] | Potency [2] | Potency [3] | Potency [4] | Potency [5] | Potency [6] | activity, negative = cell killing [7, 11] -16.5% | Potency [8]

COc1cc(Cc2cnc(N)nc2N)cc(OC)c1OC
inactive: Potency [1] | Potency [2] | Potency [3] | Potency [5] | Potency [6] | activity, negative = cell killing [7, 11] 10.7% | activity, negative = cell killing [7, 12] -9.7% | activity, negative = cell killing [7, 14] -10.9% | Potency [8]

CN(C)CCN(Cc1cccs1)c1ccccn1
active: Potency ([7]; tumour line A) 8.91 µM
inactive: Potency [1] | Potency [2] | Potency [3] | Potency [4] | Potency [5] | Potency [6] | activity, negative = cell killing [7, 11] -18% | Potency [8]
